The supplement of paper PMC10849652
About 8,800 targets were measured; listed, in parts, are those with a hit and a random draw of the rest. About 0.5% of all pairs of compound and target were hits.

Key:
Experiment in all cases: log2 fold change, soluble protein after heating vs DMSO (PISA); higher = thermal stabilisation; K562 lysate, 10 uM; active = over 0.2 and 3.5 SD of the protein, either way, in both replicates (recomputed)
alvocidib = compound: CN1CC[C@H](c2c(O)cc(O)c3c(=O)cc(-c4ccccc4Cl)oc23)[C@H](O)C1 [alvocidib]
Outline: (§1)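 A 30 min treatment with 10 μM compound was applied to crude K562 extract at 1 mg/mL protein in PBS pH 7.4 with 1 mM MgCl2. Heating for 3 min spanned 48°C-58°C, after which aliquots were pooled, adjusted to 0.5% NP-40 at 4°C and spun at 21,000xg for 90 min. TMTpro 16plex LC-MS/MS of the supernatant, with channel sums equalised, gave values recorded as log-two fold change in thermal stability against solvent controls, from duplicates.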

Tubastatin A = compound: CN1CCc2c(c3ccccc3n2Cc2ccc(C(=O)NO)cc2)C1 [Tubastatin A]
Outline: as §1

[1] = compound: CNC(=O)C1=CC=CC=C1NC2=NC(=NC=C2Cl)NC3=C(C=C(C=C3)N4CCOCC4)OC
Outline: as §1

defactinib = compound: CNC(=O)c1ccc(Nc2ncc(C(F)(F)F)c(NCc3nccnc3N(C)S(C)(=O)=O)n2)cc1 [defactinib]
Outline: as §1

[2] = compound: CNc1nc(-c2ccc3c(N)n[nH]c3c2)cc(N2C[C@@H](C(=O)NC3CCCCC3)CC[C@H]2C)n1
Outline: as §1

encorafenib = compound: COC(=O)N[C@@H](C)CNc1nccc(-c2cn(C(C)C)nc2-c2cc(Cl)cc(NS(C)(=O)=O)c2F)n1 [encorafenib]
Outline: as §1

[3] = compound: COC(=O)[C@H](CCSC)NC(=O)C1=C(C=C(C=C1)NC[C@H](CS)N)C2=CC=CC=C2
Outline: as §1

alisertib = compound: COc1cc(Nc2ncc3c(n2)-c2ccc(Cl)cc2C(c2c(F)cccc2OC)=NC3)ccc1C(=O)O [alisertib]
Outline: as §1

[4] = compound: COc1cc2nc(-c3cc(F)ccc3O)nc(N[C@@H]3CNC[C@H]3C(C)(C)O)c2cc1OC
Outline: as §1

gefitinib = compound: COc1cc2ncnc(Nc3ccc(F)c(Cl)c3)c2cc1OCCCN1CCOCC1 [gefitinib]
Outline: as §1

lapatinib = compound: CS(=O)(=O)CCNCc1ccc(-c2ccc3ncnc(Nc4ccc(OCc5cccc(F)c5)c(Cl)c4)c3c2)o1 [lapatinib]
Outline: as §1

pictilisib = compound: CS(=O)(=O)N1CCN(Cc2cc3nc(-c4cccc5[nH]ncc45)nc(N4CCOCC4)c3s2)CC1 [pictilisib]
Outline: as §1

crizotinib = compound: C[C@@H](Oc1cc(-c2cnn(C3CCNCC3)c2)cnc1N)c1c(Cl)ccc(F)c1Cl [crizotinib]
Outline: as §1

[5] = compound: C[C@H](C1=CC=C(C=C1)C(=O)NC2=C3C=CNC3=NC=C2)N
Outline: as §1

duvelisib = compound: C[C@H](Nc1ncnc2nc[nH]c12)c1cc2cccc(Cl)c2c(=O)n1-c1ccccc1 [duvelisib]
Outline: as §1

gandotinib = compound: Cc1cc(Nc2cc(CN3CCOCC3)c3nc(C)c(Cc4ccc(Cl)cc4F)n3n2)n[nH]1 [gandotinib]
Outline: as §1

tozasertib = compound: Cc1cc(Nc2cc(N3CCN(C)CC3)nc(Sc3ccc(NC(=O)C4CC4)cc3)n2)n[nH]1 [tozasertib]
Outline: as §1

doramapimod = compound: Cc1ccc(-n2nc(C(C)(C)C)cc2NC(=O)Nc2ccc(OCCN3CCOCC3)c3ccccc23)cc1 [doramapimod]
Outline: as §1

bafetinib = compound: Cc1ccc(NC(=O)c2ccc(CN3CC[C@H](N(C)C)C3)c(C(F)(F)F)c2)cc1Nc1nccc(-c2cncnc2)n1 [bafetinib]
Outline: as §1

[6] = compound: Cc1cccc(CC(=O)N2CCc3c2ccc(-c2cn(C)c4ncnc(N)c24)c3F)n1
Outline: as §1

Measured: log2 fold change

FOXK1 (UniProt P85037)
UniProt P85037, sequence (P85037 whole entry, looked up): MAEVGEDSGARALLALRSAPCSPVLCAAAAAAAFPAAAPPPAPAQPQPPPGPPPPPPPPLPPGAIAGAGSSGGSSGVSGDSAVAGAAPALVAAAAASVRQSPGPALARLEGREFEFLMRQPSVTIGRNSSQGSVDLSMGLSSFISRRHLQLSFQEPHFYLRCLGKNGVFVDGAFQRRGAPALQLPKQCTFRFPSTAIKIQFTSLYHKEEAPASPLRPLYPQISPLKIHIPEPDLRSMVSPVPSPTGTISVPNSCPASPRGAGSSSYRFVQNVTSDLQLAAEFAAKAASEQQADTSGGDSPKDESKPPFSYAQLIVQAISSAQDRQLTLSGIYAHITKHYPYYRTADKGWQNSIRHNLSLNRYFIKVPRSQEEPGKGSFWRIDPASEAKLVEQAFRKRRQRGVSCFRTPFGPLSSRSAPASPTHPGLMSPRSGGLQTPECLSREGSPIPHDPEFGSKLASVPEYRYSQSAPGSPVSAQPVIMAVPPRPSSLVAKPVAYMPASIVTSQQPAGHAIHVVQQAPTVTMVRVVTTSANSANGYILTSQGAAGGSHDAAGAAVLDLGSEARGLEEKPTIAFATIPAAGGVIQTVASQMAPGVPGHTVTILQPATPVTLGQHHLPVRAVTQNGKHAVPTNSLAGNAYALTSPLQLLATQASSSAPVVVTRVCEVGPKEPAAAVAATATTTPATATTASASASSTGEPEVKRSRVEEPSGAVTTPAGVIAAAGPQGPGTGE
inactive: alvocidib -0.037 | Tubastatin A -0.116 | [1] 0.025 | defactinib 0.003 | [2] 0.059 | encorafenib 0.009 | [3] 0.09 | alisertib 0.016 | [4] 0.014 | gefitinib 0.003 | lapatinib 0.006 | pictilisib -0.036 | crizotinib 0.025 | [5] -0.024 | duvelisib -0.043 | gandotinib 0.002 | tozasertib 0.009 | doramapimod 0.035 | bafetinib 0.029 | [6] 0.034

EEFSEC (UniProt P57772)
UniProt P57772, sequence (P57772 whole entry, looked up): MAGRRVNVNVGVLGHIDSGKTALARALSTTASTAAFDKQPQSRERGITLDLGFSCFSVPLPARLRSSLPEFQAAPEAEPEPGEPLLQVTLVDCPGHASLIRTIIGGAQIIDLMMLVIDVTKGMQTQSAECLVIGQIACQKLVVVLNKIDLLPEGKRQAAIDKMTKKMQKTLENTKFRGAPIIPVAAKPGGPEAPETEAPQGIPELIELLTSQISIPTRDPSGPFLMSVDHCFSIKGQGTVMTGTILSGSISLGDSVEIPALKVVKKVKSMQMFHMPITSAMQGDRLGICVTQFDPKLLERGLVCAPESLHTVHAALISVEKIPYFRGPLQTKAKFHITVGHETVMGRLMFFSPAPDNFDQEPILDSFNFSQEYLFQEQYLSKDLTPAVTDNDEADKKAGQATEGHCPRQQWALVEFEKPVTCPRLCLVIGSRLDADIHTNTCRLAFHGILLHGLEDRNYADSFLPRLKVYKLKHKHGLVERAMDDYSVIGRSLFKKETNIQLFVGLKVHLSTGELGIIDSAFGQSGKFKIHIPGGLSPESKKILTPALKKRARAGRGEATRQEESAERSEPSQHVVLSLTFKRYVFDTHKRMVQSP
inactive: alvocidib -0.008 | Tubastatin A -0.157 | [1] 0.019 | defactinib 0.036 | [2] -0.017 | encorafenib 0.018 | [3] 0.098 | alisertib 0.019 | [4] 0 | gefitinib -0.012 | lapatinib -0.019 | pictilisib 0.008 | crizotinib -0.042 | [5] -0.043 | duvelisib 0.031 | gandotinib -0.023 | tozasertib 0.024 | doramapimod 0.022 | bafetinib -0.079 | [6] 0.041

FBRSL1, A0A3B3IRR3
inactive: alvocidib -0.051 | Tubastatin A -0.004 | [1] -0.074 | defactinib -0.002 | [2] 0.008 | encorafenib 0.021 | [3] -0.03 | alisertib -0.018 | gefitinib 0.014 | pictilisib -0.064 | crizotinib 0.086 | [5] -0.114 | duvelisib 0.035 | gandotinib 0.032 | tozasertib -0.105 | doramapimod -0.161 | bafetinib -0.089 | [6] 0.146

ERI1 (UniProt Q8IV48)
UniProt Q8IV48, sequence (Q8IV48 whole entry, looked up): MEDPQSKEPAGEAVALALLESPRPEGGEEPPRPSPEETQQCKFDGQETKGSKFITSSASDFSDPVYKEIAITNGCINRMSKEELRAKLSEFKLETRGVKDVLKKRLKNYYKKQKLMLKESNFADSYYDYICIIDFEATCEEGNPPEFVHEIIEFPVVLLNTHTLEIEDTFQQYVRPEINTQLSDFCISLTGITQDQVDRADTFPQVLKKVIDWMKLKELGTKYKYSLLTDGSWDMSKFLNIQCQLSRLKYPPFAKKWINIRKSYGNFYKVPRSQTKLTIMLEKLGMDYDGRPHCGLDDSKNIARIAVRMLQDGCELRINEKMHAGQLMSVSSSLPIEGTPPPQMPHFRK
inactive: alvocidib 0.008 | Tubastatin A 0 | [1] 0.026 | defactinib 0.004 | [2] -0.021 | encorafenib 0.025 | [3] 0.118 | alisertib -0.015 | [4] -0.02 | gefitinib -0.007 | lapatinib 0.037 | pictilisib -0.079 | crizotinib -0.017 | [5] 0.047 | duvelisib -0.022 | gandotinib -0.123 | tozasertib -0.015 | doramapimod 0.015 | bafetinib 0.04 | [6] -0.051

FARSA (UniProt Q9Y285)
UniProt Q9Y285, sequence (Q9Y285 whole entry, looked up): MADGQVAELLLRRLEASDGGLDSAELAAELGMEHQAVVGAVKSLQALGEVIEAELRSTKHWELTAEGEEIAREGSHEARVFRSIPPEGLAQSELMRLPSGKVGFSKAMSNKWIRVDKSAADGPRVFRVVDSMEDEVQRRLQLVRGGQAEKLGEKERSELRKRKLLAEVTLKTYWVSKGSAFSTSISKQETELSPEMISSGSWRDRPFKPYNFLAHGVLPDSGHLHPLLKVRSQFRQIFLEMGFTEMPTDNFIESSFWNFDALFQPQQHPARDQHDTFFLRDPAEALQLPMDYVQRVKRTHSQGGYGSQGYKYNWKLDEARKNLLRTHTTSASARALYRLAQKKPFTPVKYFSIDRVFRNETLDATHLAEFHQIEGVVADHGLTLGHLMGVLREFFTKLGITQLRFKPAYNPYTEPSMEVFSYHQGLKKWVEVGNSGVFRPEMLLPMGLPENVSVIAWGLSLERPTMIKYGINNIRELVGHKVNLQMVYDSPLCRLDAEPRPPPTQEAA
inactive: alvocidib -0.003 | Tubastatin A -0.105 | [1] 0.007 | defactinib 0.045 | [2] 0.019 | encorafenib -0.02 | [3] 0.098 | alisertib 0.01 | [4] 0.017 | gefitinib -0.014 | lapatinib -0.028 | pictilisib 0.012 | crizotinib -0.05 | [5] -0.003 | duvelisib 0.056 | gandotinib 0.039 | tozasertib -0.063 | doramapimod 0 | bafetinib -0.075 | [6] -0.047

FBXO22 (UniProt Q8NEZ5)
UniProt Q8NEZ5, sequence (Q8NEZ5 whole entry, looked up): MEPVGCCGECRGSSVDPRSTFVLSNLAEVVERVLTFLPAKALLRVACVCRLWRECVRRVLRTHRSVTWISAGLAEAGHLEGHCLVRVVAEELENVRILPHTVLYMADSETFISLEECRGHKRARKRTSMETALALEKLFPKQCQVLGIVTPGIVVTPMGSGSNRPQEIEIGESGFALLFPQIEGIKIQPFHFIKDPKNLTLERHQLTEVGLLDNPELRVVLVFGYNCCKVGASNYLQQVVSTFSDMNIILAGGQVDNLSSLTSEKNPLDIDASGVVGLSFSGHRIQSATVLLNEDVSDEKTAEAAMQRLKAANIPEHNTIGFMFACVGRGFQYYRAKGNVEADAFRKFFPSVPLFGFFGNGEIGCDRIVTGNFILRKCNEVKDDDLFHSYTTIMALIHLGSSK
inactive: alvocidib -0.027 | Tubastatin A -0.002 | [1] -0.074 | defactinib 0.01 | [2] -0.004 | encorafenib -0.014 | [3] -0.006 | alisertib 0.034 | [4] 0.013 | gefitinib 0.017 | lapatinib -0.035 | pictilisib -0.027 | crizotinib -0.035 | [5] 0.035 | duvelisib -0.012 | gandotinib -0.03 | tozasertib 0 | doramapimod 0.034 | bafetinib -0.049 | [6] -0.039

ETFRF1 (UniProt Q6IPR1)
UniProt Q6IPR1, sequence (Q6IPR1 whole entry, looked up): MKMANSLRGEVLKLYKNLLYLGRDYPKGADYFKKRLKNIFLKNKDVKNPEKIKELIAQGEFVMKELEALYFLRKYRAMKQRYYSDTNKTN
inactive: alvocidib 0.025 | Tubastatin A 0.032 | [1] -0.006 | defactinib -0.071 | [2] 0.021 | alisertib 0.003 | [4] -0.042 | gefitinib -0.009 | lapatinib 0.021 | pictilisib -0.01 | crizotinib -0.004 | [5] 0.112 | duvelisib -0.004 | gandotinib -0.087 | doramapimod -0.057 | bafetinib -0.039 | [6] -0.039

DVL2 (UniProt O14641)
UniProt O14641, sequence (O14641 whole entry, looked up): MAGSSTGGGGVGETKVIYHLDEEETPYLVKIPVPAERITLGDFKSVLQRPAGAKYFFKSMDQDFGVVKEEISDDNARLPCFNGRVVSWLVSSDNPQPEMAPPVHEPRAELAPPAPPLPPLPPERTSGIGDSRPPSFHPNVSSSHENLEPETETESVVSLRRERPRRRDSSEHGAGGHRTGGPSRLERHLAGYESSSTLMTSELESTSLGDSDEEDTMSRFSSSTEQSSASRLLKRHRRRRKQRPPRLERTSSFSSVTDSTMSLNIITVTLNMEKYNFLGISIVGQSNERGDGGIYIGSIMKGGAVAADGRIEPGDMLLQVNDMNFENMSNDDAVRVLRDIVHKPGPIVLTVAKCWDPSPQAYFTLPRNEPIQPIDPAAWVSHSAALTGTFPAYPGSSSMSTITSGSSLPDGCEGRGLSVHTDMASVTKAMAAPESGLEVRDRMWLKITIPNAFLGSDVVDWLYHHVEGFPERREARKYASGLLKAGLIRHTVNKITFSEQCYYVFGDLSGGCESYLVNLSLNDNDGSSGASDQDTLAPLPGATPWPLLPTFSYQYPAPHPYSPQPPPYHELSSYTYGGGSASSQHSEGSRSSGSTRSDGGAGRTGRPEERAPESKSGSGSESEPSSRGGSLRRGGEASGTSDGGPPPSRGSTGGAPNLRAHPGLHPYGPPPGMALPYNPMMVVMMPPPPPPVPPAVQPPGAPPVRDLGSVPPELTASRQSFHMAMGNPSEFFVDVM
inactive: alvocidib 0.002 | Tubastatin A -0.079 | [1] -0.039 | defactinib 0.028 | [2] -0.027 | encorafenib -0.018 | [3] -0.036 | alisertib 0.003 | [4] -0.069 | gefitinib 0.006 | lapatinib 0.096 | pictilisib -0.037 | crizotinib -0.056 | [5] 0.026 | duvelisib 0 | gandotinib -0.107 | tozasertib -0.039 | doramapimod 0.106 | bafetinib -0.232 | [6] 0.054

FNTB (UniProt P49356)
UniProt P49356, sequence (P49356 whole entry, looked up): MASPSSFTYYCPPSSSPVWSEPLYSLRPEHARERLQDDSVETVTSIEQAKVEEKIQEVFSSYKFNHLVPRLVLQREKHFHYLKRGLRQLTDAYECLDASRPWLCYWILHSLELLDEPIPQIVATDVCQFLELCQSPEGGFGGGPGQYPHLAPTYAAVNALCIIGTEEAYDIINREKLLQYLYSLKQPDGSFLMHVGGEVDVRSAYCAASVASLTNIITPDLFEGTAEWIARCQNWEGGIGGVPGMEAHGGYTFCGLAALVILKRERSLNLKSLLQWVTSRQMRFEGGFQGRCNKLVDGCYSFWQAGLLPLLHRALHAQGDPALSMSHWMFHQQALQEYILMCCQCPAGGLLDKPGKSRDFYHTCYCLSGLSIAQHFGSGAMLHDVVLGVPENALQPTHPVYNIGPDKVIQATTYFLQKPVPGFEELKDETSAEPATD
inactive: alvocidib -0.003 | Tubastatin A 0.048 | [1] -0.019 | defactinib 0.026 | [2] -0.056 | encorafenib -0.046 | [3] 0.131 | alisertib -0.034 | [4] -0.007 | gefitinib -0.031 | lapatinib 0.027 | pictilisib -0.052 | crizotinib 0.032 | [5] -0.047 | duvelisib 0.143 | gandotinib 0.055 | tozasertib -0.069 | doramapimod -0.053 | bafetinib -0.013 | [6] 0.015
